Active and inactive are the calls of the source.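 Rule for the calls: active = relative FRET score above 0.01, or acceptor fluorescence over 30% below the sample-well median; inactive = the rest.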
Target: Protein Rev (Human immunodeficiency virus type 1 group M subtype B (isolate WMJ22)) (UniProt P05866)
Experiment: disruptors of Rev peptide-RRE RNA complex – biochemical, FRET, acceptor and relative FRET calls, confirmation (AID 837);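 note: relative FRET combines rise in Cy5 acceptor with fall in fluorescein donor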
Conditions: Fl-Rev peptide / Cy5-RRE RNA FRET, 1536-well; at 8 µM

Chain of Protein Rev (Human immunodeficiency virus type 1 group M subtype B (isolate WMJ22)) (P05866 whole entry, looked up): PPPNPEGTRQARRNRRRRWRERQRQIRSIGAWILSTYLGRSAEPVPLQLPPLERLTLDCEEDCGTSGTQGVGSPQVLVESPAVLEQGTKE

Compound | outcome
COc1cccc(-c2cc(C(F)(F)F)nc(N3CCC(C)CC3)n2)c1 | inactive
CCOC(=O)c1cnc(SC)nc1Sc1ccccc1Cl | inactive
COc1ccccc1Nc1nc(N)nc(CN(C)C2CCCCC2)n1 | inactive
CC(C)C(C(=O)O)N1C(=O)/C(=C/C=C/c2ccco2)SC1=S (stereo not given) | inactive; quenches the donor
Cc1ccc2nc(NC(=O)c3ccc(Cl)s3)sc2c1 | inactive
CCN1CCCC1CNC(=O)c1c(O)c2c([nH]c1=O)CCCC2 (stereo not given) | inactive
Cc1c(Cl)cccc1Nc1nc(N)nc(CN2CCCCCC2)n1 | inactive
Cc1nc(Nc2ccncc2)c2oc3ccccc3c2n1 | active
CC(C)COc1ccc(Cc2cnc(N)nc2N)cc1 | active
CCCCNCCCOc1cccc(Cl)c1Cl | inactive
Cn1nc(SCC(=O)O)sc1=S | inactive
O=C(NCc1cccs1)c1cc2c(s1)CCCC2 | inactive
COc1ccc(CN(C)C2CCCCC2)c(C)c1C | inactive
CCOc1cc(-c2ccc(N)c(OCC)c2)ccc1N | active; fluoresces like the donor
Cc1cc(-c2nc3c4c5c(sc4[nH]c(=O)n3n2)CCC5)c(C)o1 | inactive
CC12Cc3ccc4ccccc4c3C=C1C[N+](C)(C)C2 (stereo not given) | inactive
O=C(Nc1nccs1)c1cc2c(s1)-c1ccccc1OC2 | inactive
CCCCCCC1CC(CSC(=N)N)OC1=O (stereo not given) | inactive
CN1CCc2c(sc3c2C(=O)NC(c2cn(Cc4ccccc4)c4ccccc24)N3)C1 (stereo not given) | inactive
CN(C)CCCNC(=O)c1ccc(-c2nc(-c3ccc(Cl)cc3)cs2)cc1 | inactive

Reference: PubChem BioAssay AID837 (The Scripps Research Institute Molecular Screening Center, 2007)
